Screens from PubChem.
Shown are actives, neighbours in structure and some others; about 12% of the full set was active somewhere.
Sfp PPTase inh: blocks B. subtilis Sfp PPTase activity. Q9F4F7. Biochemical Sfp PPTase activity, qHTS. Potency, µM, hits mostly inhibitors. actives 3.5% (n = 310,000). AID 1490;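 also: the enzyme is Sfp with the accession as filed and its product quenches rhodamine fluorescence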
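Compounds were incubated with enzyme (final 15 nM) for 15 min at room temperature before substrate addition started the reaction. Fluorescence at 525 nm excitation, 598 nm emission was recorded immediately and after 30 minutes.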
G9a block: blocks human histone lysine methyltransferase G9a; actives 8.8% (n = 350,000); Q96KQ7; Potency, µM (titrated, usually from 102 µM), most hits filed as inhibitors; G9a H3K9 monomethylation, AlphaScreen, 2 h; also: nearly all actives have a fitted effect of over 75% in size
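Readings reflect AlphaScreen signal from monomethyl-H3K9 antibody detection. HMT at 20 nM; substrate b-H3K9 500 nM; cofactor SAM 20 uM; 2 h RT reaction; compounds tested as titrations in qHTS with 15 min preincubation.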
JMJD2A Tudor inh: blocks the human JMJD2A Tudor domain; AlphaScreen JMJD2A-Tudor / H3K4me3 peptide binding; Potency, µM (series often up to 114 µM), usual class: inhibitors; actives 4.4% (n = 390,000); also: nearly all actives have a fitted effect of over 50% in size
PLK1 PBD inh: inhibitors of human PLK1 polo-box domain binding; Plk1 PBD binding of FITC phosphopeptide, fluorescence polarization; AID 720504; actives 2.8% (n = 360,000); Potency, µM, most hits filed as inhibitors; P53350; also: series mostly up to about 57 µM; nearly all actives have a fitted effect of over 65% in size
HP1b binding inh: HP1-beta chromodomain-methylated histone interaction inhibition; Potency, µM (titrated, usually from 114 µM), actives largely listed as inhibitors; actives 0.56% (n = 390,000); AlphaScreen HP1-beta / biotin-H3K9me3 peptide binding; also: nearly all actives have a fitted effect of over 70% in size
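AlphaScreen: HP1-beta (50 nM) preformed 30 min with biotin-H3(1-18)K9me3 peptide (50 nM) in PBS pH 7.4, 0.01% Tween-20. Compound added for 30 min at RT, then streptavidin donor/nickel chelate acceptor beads (10 ug/mL) for 30 min.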
BAZ2B inh: BAZ2B (human) inhibition; actives 4.4% (n = 360,000); AID 504333; Q9UIF8; AlphaScreen BAZ2B-H3K14Ac peptide displacement; Potency, µM (series often up to 114 µM), actives largely listed as inhibitors; also: nearly all actives have a fitted effect of over 60% in size
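Protein-peptide AlphaScreen: BAZ2B 50 nM, b-H3K14Ac 50 nM, 1x PBS pH 7.4 + 0.01% Tween-20. Preincubation 30 min RT; cpd 30 min RT (top 110 uM); beads 20 min RT, light-protected.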
Each line names hits and unclear results; the compound was inactive in the other large screens. Calls follow the shape of the dose curve; as a rule, active = well fitted curve in the direction sought with a large enough effect; inconclusive = small, poorly fitted or top-dose-only effect, or another doubt; inactive = no such curve, though single readings can be large; an effect the other way counts as inactive or inconclusive.

Cc1cccc2sc(NNC(=O)c3ccc(S(=O)(=O)N4CCCC(C)C4)cc3)nc12 (stereo not drawn)	Sfp PPTase inh inconclusive, G9a block 25µM, JMJD2A Tudor inh 11µM
COc1ccccc1Nc1nnc(SCc2cc(=O)n3ccsc3n2)s1	G9a block inconclusive
CCCCOc1ccccc1C(=O)Nc1nonc1-c1ccccc1	none (no result: Sfp PPTase inh, PLK1 PBD inh)
COC(=O)CN1C(=O)[C@H]2[C@@H](c3ccc(C)o3)N3C(=O)CN(Cc4ccc(-c5ccccc5)cc4)C(=O)[C@@]3(C)[C@H]2C1=O	Sfp PPTase inh 13µM, G9a block 40µM
CC(=O)NC(C(=O)c1ccccc1)C(=O)c1ccccc1	G9a block 50µM
COCc1cc(CN2CCN(C)CC2)c(O)c2ncccc12	JMJD2A Tudor inh 7.9µM, BAZ2B inh 1.1µM
CCc1ccc(CNC(=O)c2ccc3nc(SCc4ccc(F)cc4)n(C)c3c2)cc1	none (no result: Sfp PPTase inh, PLK1 PBD inh)
Cc1cccc(CN(CC(=O)N/N=C/c2ccco2)S(=O)(=O)c2ccc(Cl)cc2)c1	G9a block inconclusive, JMJD2A Tudor inh 79µM, HP1b binding inh inconclusive, BAZ2B inh 50µM
O=C(COCc1cc(-c2ccco2)on1)Nc1ccc(OC(F)(F)F)cc1	G9a block inconclusive (no result: Sfp PPTase inh, PLK1 PBD inh)
CCN1C(=C(C#N)C#N)C=Cc2cc(C)ccc21	none (no result: BAZ2B inh)
Cn1c(SCc2ccc(Br)cc2)nnc1-c1cccs1	G9a block inconclusive (no result: BAZ2B inh)
CCCn1c(N)c(C(=O)CSc2nc(N)cc(=O)[nH]2)c(=O)n(C)c1=O	none (no result: Sfp PPTase inh)
O=C(NCc1ccccc1Cl)[C@@H]1CCCN1S(=O)(=O)c1ccc(Cl)cc1	none (no result: Sfp PPTase inh, G9a block, BAZ2B inh)
CCOc1cc(/C=C2/NC(=O)NC2=O)cc(Br)c1OCc1ccc(C(=O)O)cc1	G9a block 45µM, JMJD2A Tudor inh inconclusive, PLK1 PBD inh inconclusive, HP1b binding inh inconclusive, BAZ2B inh 71µM
CCc1ccc(CN2CCCC(C(=O)N3CCCCC3)C2)cc1 (stereo not drawn)	G9a block 8.9µM, JMJD2A Tudor inh 45µM, BAZ2B inh 79µM
CC(C)(C)N1CC(C(=O)Nc2cccc(Cl)c2Cl)CC1=O (stereo not drawn)	none
COc1ccc(NC(C)=O)cc1NS(=O)(=O)c1cn(C)c(=O)n(C)c1=O	BAZ2B inh 79.4µM
COc1ccc(/C=C/C(=O)c2cc(Br)ccc2O)cc1OC	G9a block 25µM, BAZ2B inh inconclusive
O=C(NCCc1ccc2c(c1)OCCO2)c1cc(S(=O)(=O)N2CCCC2)ccc1Cl	G9a block 39.8µM (no result: Sfp PPTase inh)
Cc1cc(C(=O)CNCc2ccco2)c(C)n1-c1ccc(F)cc1	G9a block 22µM, JMJD2A Tudor inh 3.2µM, HP1b binding inh inconclusive, BAZ2B inh 56µM
CCCc1nc2nc(C)c(NS(=O)(=O)c3ccc(C(C)(C)C)cc3)c(=O)n2[nH]1	G9a block 79µM
CN(C)C(=O)c1ccc(-c2ccc3ncnc(N(C)C)c3c2)cc1	none (no result: JMJD2A Tudor inh, PLK1 PBD inh, HP1b binding inh, BAZ2B inh)
Cc1ccc(N(Cc2ccco2)C(=O)c2ccc(N3CCCCC3)c([N+](=O)[O-])c2)cc1	G9a block inconclusive, JMJD2A Tudor inh 18µM, HP1b binding inh inconclusive, BAZ2B inh inconclusive
Clc1ccc(OCCCN2CCc3ccccc3C2)c(Br)c1	none
NC(=O)CN1CCN(c2nc(-c3ccc(F)cc3)cs2)CC1	PLK1 PBD inh 30µM
CCCCn1cc2c(c1-c1ccc(Br)cc1)c(=O)n(C)c(=O)n2C	G9a block inconclusive (no result: Sfp PPTase inh, PLK1 PBD inh)
O=C(NN=C1C2CC3CC1CC(Cl)(C3)C2)c1ccccn1	Sfp PPTase inh 7.9µM
O=C(O)Cn1c2ccccc2c2ccccc21	none
Cc1[nH]c(=S)c(C#N)c(C)c1C(=O)Nc1ccccc1	Sfp PPTase inh 45µM, G9a block 1.3µM, JMJD2A Tudor inh 8.9µM, PLK1 PBD inh inconclusive, HP1b binding inh inconclusive
O=S(=O)(c1ccc(C(F)(F)F)cc1)N1CCN(c2nc(-c3ccccc3)nc3ccccc23)CC1	none (no result: Sfp PPTase inh, G9a block, PLK1 PBD inh, BAZ2B inh)
CCOc1cc(C(=O)NC(=S)Nc2ccc(Cl)c(C(=O)O)c2)cc(OCC)c1OCC	Sfp PPTase inh inconclusive, G9a block 40µM, JMJD2A Tudor inh inconclusive, PLK1 PBD inh inconclusive
CC(C)(C)c1ccc(OCCC(=O)Nc2cccc(S(=O)(=O)N3CCCC3)c2)cc1	G9a block 3.5µM (no result: Sfp PPTase inh)
O=C(CSc1n[nH]c(-c2ccccc2)n1)Nc1ncccn1	G9a block inconclusive
CCOC(=O)CSc1nc2sc(C)c(C)c2c(=O)[nH]1	none
COc1ccccc1CCNCc1ccc(OC)c(OCc2ccccc2)c1	Sfp PPTase inh inconclusive, G9a block inconclusive, JMJD2A Tudor inh 3.2µM, HP1b binding inh inconclusive, BAZ2B inh inconclusive
Cc1cccn2c(=O)c(/C=C3\SC(=S)NC3=O)c(NCCCN3CCOCC3)nc12	Sfp PPTase inh 4µM, G9a block 13µM
CC1CCN(C(=O)C2CCN(CCCc3ccccc3)CC2)CC1	G9a block 14µM, BAZ2B inh inconclusive (no result: JMJD2A Tudor inh, PLK1 PBD inh, HP1b binding inh)
COc1ccc2nc3ccccc3[n+]([O-])c2c1	PLK1 PBD inh 11.9µM (no result: Sfp PPTase inh, G9a block, BAZ2B inh)
COc1ncc2nc(C)c(=O)n(C3CC3)c2n1	none (no result: JMJD2A Tudor inh, PLK1 PBD inh, HP1b binding inh, BAZ2B inh)
O=C(O)CCC(=O)N1CCc2cc(S(=O)(=O)NCc3ccc(F)cc3)ccc21	none (no result: Sfp PPTase inh, PLK1 PBD inh)
Cc1ccc2c(c1)c1c3n2CCN(C=O)C3CCC1 (stereo not drawn)	G9a block 50µM, JMJD2A Tudor inh inconclusive, BAZ2B inh inconclusive
Cc1c(Cl)cccc1NC(=O)CSc1ncc2c(n1)-c1ccccc1N(C)S2(=O)=O	none (no result: Sfp PPTase inh, PLK1 PBD inh)
CC(=O)Cc1nsc(Nc2cccc(C)c2)n1	none
O=C(NNC(=S)NCc1ccccc1)c1cccnc1	none
CCOC(=O)N1CCc2[nH]c3ccc(C)cc3c2C1	G9a block 10µM, JMJD2A Tudor inh inconclusive, BAZ2B inh inconclusive
CCOc1ccc2nc(NC(=O)C3CSC4(C)CCC(=O)N34)sc2c1 (stereo not drawn)	none (no result: Sfp PPTase inh)
Cc1cc(C)c2ccc(=S)[nH]c2n1	Sfp PPTase inh inconclusive, G9a block 8.9µM, PLK1 PBD inh 15µM
COC1C(OC(=O)/C=C/C=C/C=C/C=C/C(=O)O)CCC2(CO2)C1C1(C)OC1CC=C(C)C (stereo not drawn)	G9a block inconclusive (no result: JMJD2A Tudor inh, PLK1 PBD inh, HP1b binding inh, BAZ2B inh)
CC(=O)Nc1ccc(NC(=O)CSc2nnc(NC(=O)C3CC(=O)N(c4ccccc4)C3)s2)cc1 (stereo not drawn)	G9a block 40µM
CCCCN(CCCC)S(=O)(=O)c1ccc(NC(=O)c2ccc([N+](=O)[O-])cc2Cl)cc1	BAZ2B inh inconclusive
Cc1noc(C)c1C(=O)Nc1sc(C)c(-c2ccccc2)c1C#N	G9a block inconclusive, BAZ2B inh inconclusive
c1ccc(Cc2nn3c(Cn4nnc5ccccc54)nnc3s2)cc1	Sfp PPTase inh 35.5µM, G9a block 8.91µM, PLK1 PBD inh 8.44µM
COc1cccc(C(=O)NC(=S)Nn2cnnc2)c1OC	Sfp PPTase inh 22µM, G9a block 14µM, PLK1 PBD inh 24µM, BAZ2B inh inconclusive
O=C(COC(=O)CCCC1=NS(=O)(=O)c2ccccc2N1)Nc1ccccc1	none
C[C@@H]1NC(=O)N(c2ccc(F)cc2)C1=O	none
Cc1ccc(C)c(NC(=O)CSc2n[nH]c(-c3ccccn3)n2)c1	JMJD2A Tudor inh 1.3µM, BAZ2B inh 4.5µM
Cc1cc(OC(=O)c2c(C)cc(OC(=O)c3c(C)cc(O)cc3O)cc2O)cc(O)c1C(=O)O	PLK1 PBD inh 30µM (no result: Sfp PPTase inh, G9a block, BAZ2B inh)
COc1ccc(/C(C)=N/OCC(=O)Nc2nc3ccccc3s2)cc1OC	Sfp PPTase inh inconclusive, G9a block 50µM, BAZ2B inh inconclusive
